# About 14,000 (4.5%) of roughly 310,000 compounds showed an effect of 50% or more. Effects have a minus sign here. The sample holds strong results, similar compounds and a random draw of the others, so the mix is not that of the screen.
# Target: human ether-à-go-go-related gene (hERG) potassium channel (human, UniProt Q12809)
# Experiment: primary screen, population patch clamp on CHO cells stably expressing hERG; higher = less effect of the substance
# 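Note: peak tail current of the secondary pulse compared with the same well before compound.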
# human ether-à-go-go-related gene (hERG) potassium channel, sequence (Q12809 whole entry, looked up): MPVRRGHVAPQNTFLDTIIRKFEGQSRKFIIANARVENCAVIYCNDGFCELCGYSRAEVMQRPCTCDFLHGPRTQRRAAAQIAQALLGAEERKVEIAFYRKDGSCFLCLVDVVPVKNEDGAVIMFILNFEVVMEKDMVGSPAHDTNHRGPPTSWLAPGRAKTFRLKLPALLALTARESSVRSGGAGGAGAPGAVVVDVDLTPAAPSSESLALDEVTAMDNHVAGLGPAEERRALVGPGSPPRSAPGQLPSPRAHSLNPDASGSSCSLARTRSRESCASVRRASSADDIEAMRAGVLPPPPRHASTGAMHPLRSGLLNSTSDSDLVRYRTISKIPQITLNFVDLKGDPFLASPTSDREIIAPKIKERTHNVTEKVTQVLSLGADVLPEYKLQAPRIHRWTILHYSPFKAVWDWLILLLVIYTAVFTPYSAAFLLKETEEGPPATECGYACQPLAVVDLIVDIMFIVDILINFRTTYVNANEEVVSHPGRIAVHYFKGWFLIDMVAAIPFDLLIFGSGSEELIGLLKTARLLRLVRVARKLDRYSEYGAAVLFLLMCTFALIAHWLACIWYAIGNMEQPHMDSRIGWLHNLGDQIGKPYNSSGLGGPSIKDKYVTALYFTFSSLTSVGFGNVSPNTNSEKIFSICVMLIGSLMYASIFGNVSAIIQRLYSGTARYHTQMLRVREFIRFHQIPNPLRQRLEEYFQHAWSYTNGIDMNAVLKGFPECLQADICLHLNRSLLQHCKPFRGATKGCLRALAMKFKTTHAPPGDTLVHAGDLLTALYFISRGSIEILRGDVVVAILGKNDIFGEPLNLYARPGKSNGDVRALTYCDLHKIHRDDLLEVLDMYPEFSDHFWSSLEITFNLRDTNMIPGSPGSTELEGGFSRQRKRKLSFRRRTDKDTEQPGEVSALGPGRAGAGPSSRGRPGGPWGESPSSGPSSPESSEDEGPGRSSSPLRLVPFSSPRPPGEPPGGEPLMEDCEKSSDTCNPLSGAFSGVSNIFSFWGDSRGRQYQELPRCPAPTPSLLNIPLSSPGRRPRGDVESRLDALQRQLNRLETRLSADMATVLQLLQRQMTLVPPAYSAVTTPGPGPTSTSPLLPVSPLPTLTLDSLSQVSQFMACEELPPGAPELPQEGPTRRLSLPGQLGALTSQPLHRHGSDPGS
row,SMILES,"hERG current change (%, negative = inhibition) at 10uM [%]"
1,Fc1ccccc1CN1CCN(c2ccc(Cl)cc2)CC1,1.71
2,CCN(CC)CCn1c2c(c(SCC(=O)Nc3cc(C)on3)nc1=O)CCCC2,-25
3,O=C(c1cccc([N+](=O)[O-])c1)n1nc(-c2ccccc2)nc1NCc1ccccc1,9.75
4,C=CCC(=O)N1CCCC(CO)(Cc2ccc(F)cc2F)C1 (stereo not shown),0.892
5,COc1ccc(CCN(Cc2cccs2)S(=O)(=O)c2ccc(-n3cnnn3)c(OC)c2)cc1OC,10.4
6,CCCC(=O)Nc1ccc(C(=O)COC(=O)C2CC2C)cc1 (stereo not shown),5.46
7,CCc1ccc[n+](-c2[nH]c(=O)sc2/C=N/N=C(\N)[O-])c1,-10
8,O=C(CN1CCN(S(=O)(=O)c2ccc(Cl)cc2)CC1)c1ccc(O)c(O)c1,-59.5
9,Cn1c(/C(C#N)=C2/CCCCCN2)nc2ccccc21,-12.5
10,O=C(NCCN1CCCCCC1)c1ccc(CS(=O)(=O)c2ccc(Br)cc2)o1,-57.4
11,C#Cc1ccc(CN2CCN(CCc3ccccc3)C(CCO)C2)cc1 (stereo not shown),-58.8
12,Cc1c(C(=O)NC2CCCc3ccccc32)oc2ccc(S(=O)(=O)N3CCOCC3)cc12 (stereo not shown),-2.45
13,O=C(CSc1nccc(=O)[nH]1)N1N=C2/C(=C/c3ccco3)CCCC2C1c1ccco1 (stereo not shown),17.4
14,COc1cc(NC(=O)NNC(=O)c2cc3occc3n2C)cc(OC)c1OC,26.1
15,O=C(c1cc2sccc2n1Cc1ccc(F)cc1)N1CCCc2ccccc21,15.3
16,NNC(=O)c1sccc1OCc1ccc(Cl)cc1,2.41
17,CCN(CC)S(=O)(=O)c1ccc2[nH]c(=O)cc(C(=O)NCC3CCCO3)c2c1 (stereo not shown),-10.3
18,CCn1ncc([C@@H]2C[C@H]3CN(Cc4cccc(Cl)c4)C(=O)[C@]34CCCN24)c1C,-33
19,COC(=O)c1cc2c(N)c(C(=O)c3ccc(Cl)cc3)sc2nc1C(OC)OC,-69.6
20,COc1ccc(N2CCN(C(=O)CCC(=O)N3CCOc4ccc(Cl)cc43)CC2)cc1,-52.8
21,COc1ccc(Nc2nnc(SCC3CCCO3)s2)cc1 (stereo not shown),-5.7
22,O=C(NCc1ccccc1)c1ccc(CS(=O)(=O)Cc2ccccc2F)o1,-5.62

row,SMILES,"hERG current change (%, negative = inhibition) at 10uM [%]"
1,COc1ccc(C(C)NC(=S)NCc2ccc(F)cc2)cc1 (stereo not shown),0.1
2,O=C(CSc1nnc(-c2ccncc2)n1-c1ccccc1)NC1CC1,4.69
3,O=C(c1cc(-c2cccnc2)nc2ccccc12)N1CCN(S(=O)(=O)c2cccs2)CC1,-64.3
4,CCS(=O)(=O)c1nc(S(=O)(=O)c2ccc(C)cc2)c(NCCCN2CCCC2=O)s1,-11.3
5,CN1C[C@@H]2C[C@@H](c3ccc(C#CC(C)(C)O)s3)N3CCC[C@@]23C1=O,9.88
6,Nc1cc(=O)[nH]c(SCC(=O)N2CCC(Cc3ccccc3)CC2)n1,-2.88
7,CN1CCc2nc3ccc(Cl)cc3c(-c3ccccc3Cl)c2C1.Cl,-65.7
8,O=C(OCC(=O)N1CCN(C(=O)c2ccco2)CC1)c1ccccc1OCc1ccc(Cl)cc1,-35.3
9,CCCCNC(=O)c1cn(C)c2ccc(S(=O)(=O)N3CC(C)CC(C)C3)cc2c1=O (stereo not shown),1.55
10,FC(F)(F)c1cc(-c2ccco2)nc(N2CCN(c3ccccc3)CC2)n1,1.67
11,CCCCn1c(SCC(=O)N2CCC(C)CC2)nc2cc(S(N)(=O)=O)ccc21,-30.2
12,O=C(CCNC(=O)c1ccc(Br)cc1)NCc1ccccc1F,-13
13,Cc1ccc(-c2c[n+](Cc3ccc(Cl)c(Cl)c3)c3n2CCC3)cc1.[Cl-],-68.9
14,CN1CCC(=NNC(=O)c2cc(-c3ccc(Cl)cc3)n[nH]2)CC1,-16.4
15,O=C(NCCN1CCOCC1)c1c(O)nc2ccccn2c1=O,10.9
16,CCN1CCN(CC(=O)Nc2nc3ccc(C)cc3s2)CC1,-34.5
17,CCN(CCO)Cc1cn[nH]c1-c1ccc(C)c(C)c1,9.28
18,O=C(O)C1=C[C@@H](c2coc3ccccc3c2=O)C[C@@H](OCCCCO)O1,22.8
19,O=C(Nc1nccs1)c1ccc(Br)cc1,12.1
20,O=c1oc2ccc(C#CC3(O)CCCCC3)cc2cc1-n1cc(C2(O)CCCCC2)nn1,24.7
21,COc1ccc(NC(=O)Cn2c(=O)oc3cc(S(=O)(=O)N4CCCC4)ccc32)cc1,5.26
22,O=C(NCC(c1cccs1)N1CCOCC1)c1cc(S(=O)(=O)N2CCOCC2)c(Cl)cc1Cl (stereo not shown),-9.54

row,SMILES,"hERG current change (%, negative = inhibition) at 10uM [%]"
1,CCN1CCN(C(C)CCc2ccccc2)CC1 (stereo not shown),-17.7
2,O=C(c1cccs1)N(CC1CCCO1)c1nc(-c2ccccc2)cs1 (stereo not shown),2.57
3,COC1CCN(Cc2cn(Cc3ccccc3)nc2-c2cc3ccccc3o2)CC1,-71.9
4,CCOc1cc(/C=N/N=C(N)N)ccc1OCc1ccc(Cl)cc1,-19.9
5,Cc1cc(N2C(=O)C(O)=C(C(=O)c3cccs3)C2c2cccc(Br)c2)no1 (stereo not shown),6.05
6,Cc1cc(Cl)c(S(=O)(=O)NCC2CCCO2)cc1OCC(N)=O (stereo not shown),4.47
7,CCOC(=O)Cn1c(=O)n(Cc2ccco2)c(=O)c2ccc(C(=O)NC3CCCC3)cc21,-18.9
8,Cc1cc(C)c(C)c(S(=O)(=O)NCc2ccc(C(=O)N3CCOCC3)cc2)c1C,-4.97
9,COc1ccccc1CCNCc1ccc(OC)c(OCc2ccccc2)c1,-71.9
10,CCCc1cc(=O)oc2c3c(cc(OCC(=O)NCCN4CCOCC4)c12)OC(C)(C)CC3,-18.3
11,COc1ccc(OC)c(NC(=O)C2CC(=O)N(c3ccc(Br)cc3)C2)c1 (stereo not shown),-33.6
12,O=C(CCOc1ccccc1)Nc1ccnn1C1CCN(Cc2ccc(O)cc2)CC1,-31.3
13,Cc1ccc(C(=O)NC(=S)NCCCN2CCOCC2)cc1,-7.43
14,CCN(CC(=O)NCc1ccc(F)cc1)CC(=O)Nc1cc(S(=O)(=O)N(C)C)ccc1C,-75.6
15,CC(=O)Nc1ccc(Br)cc1C(=O)C(=O)O,-2.93
16,O=C(NCCc1nnc2ccc(NCc3ccccc3Cl)nn12)c1ccccc1,10.4
17,Cn1c(N2CCN(C(c3ccccc3)c3ccccc3)CC2)nc2ccccc21,-51.7
18,CC(NC(=O)CN1CCN(CC(=O)Nc2ccccc2Cl)CC1)c1ccc(Br)cc1 (stereo not shown),-75.1
19,O=C(Nc1ccc(Cl)cc1C(=O)c1ccccc1)c1ccccc1,3.76
20,CCN(CC)S(=O)(=O)c1cccc(NC(=O)c2cncc(Br)c2)c1,-69.9
21,O=C(CNC(=S)N(Cc1ccccc1Cl)C1CCCC1)NCCCN1CCOCC1,7.4
22,CCCCn1nc(C(=O)N(CC)CC(=O)Nc2c(F)cccc2F)c2ccccc2c1=O,-7.72

row,SMILES,"hERG current change (%, negative = inhibition) at 10uM [%]"
1,O=C(Nc1ccccc1C(=O)Nc1ccncc1)c1ccc([N+](=O)[O-])cc1,-4.77
2,CCN1CCN(c2c(Cl)cccc2NC(=O)c2ccc3nsnc3c2)CC1,-49.5
3,O=C(Nc1ccc(-c2cccc(F)c2)cc1)C1CCCN(Cc2ccccn2)C1 (stereo not shown),-42.3
4,O=C(O)c1ccc(NNC(=S)Nc2cc(C(F)(F)F)ccc2Cl)cc1,19.4
5,COc1ccc(CN2CCCC(N3CCN(c4cccc(Cl)c4)CC3)C2)cc1OC (stereo not shown),-54.1
6,O=C(N/N=C/c1cn(-c2ccccc2)nc1-c1ccc2c(c1)OCCO2)c1ccncc1,15.2
7,COc1ccccc1N1CCN(C(=O)c2cc(=O)c3ccc(C)cc3o2)CC1,-20.7
8,O=C(c1cccc(N2C(=O)C3CC=CCC3C2=O)c1)N1CCCCCC1 (stereo not shown),-3.26
9,CCOC(=O)N1CCN(C(=O)C2CCC(=O)N(Cc3cccc(C(F)(F)F)c3)C2)CC1 (stereo not shown),-11.1
10,COc1ccc(Br)cc1C(=O)Nc1ccccc1-c1ccccc1,-2.5
11,CC(=O)Nc1ccc(-c2csc(NNC(=O)c3ccccc3)n2)cc1,24.7
12,CCn1c(C(=O)N2CCC(C(=O)NCc3cccs3)CC2)cc2sccc21,-63
13,CN(C)CCCNC(=O)c1cc2c3ccccc3n(C)c2s1,-40.1
14,NC(=O)COc1ccc(Cc2ncc(C(F)(F)F)cc2Cl)cc1,-2.34
15,Cc1cc(NC(=O)Nc2ccc(OCc3ccccc3)cc2)n(C)n1,23.8
16,Cc1ccc(NC(=S)N(CCN(C)C)Cc2cccs2)cc1C,-46.7
17,COC(=O)CSc1nc2cc(C)cc(C)c2cc1C#N,14.5
18,CN1CCN(C(=O)c2ccccc2N(Cc2ccccc2)S(=O)(=O)c2ccccc2)CC1,-8.4
19,Cn1c(SCCc2ccc([N+](=O)[O-])cc2)nccc1=O,-59.9
20,COc1ccc(S(=O)(=O)N(CC(=O)NC2CC3CCC2C3)c2ccccc2OC)cc1 (stereo not shown),-25
21,O=C(C1CCCN1S(=O)(=O)c1cccc2cccnc12)N1CCc2ccccc2C1 (stereo not shown),-57.5
22,O=C(NCc1ccc(Cl)cc1)C1CCN(S(=O)(=O)c2ccccc2)CC1,13

# — paper PMC4336329 (PLoS ONE, 2015)
